Screening data as filed in PubChem.
Sfp inh – qHTS Assay for Inhibitors of Bacillus subtilis Sfp phosphopantetheinyl transferase (PPTase) | Biochemical Sfp PPTase activity, qHTS | 4'-phosphopantetheinyl transferase ffp (Bacillus subtilis), Q9F4F7 | Potency, µM, usual class: inhibitors | 310,000 compounds, 3.5% hits;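 further: the enzyme is Sfp with the accession as filed and its product quenches rhodamine fluorescence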
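After 15 min at room temperature with compound, 15 nM Sfp received 5 uM rhodamine-CoA plus 12.5 uM BHQ-2-ybbR (50 mM Hepes pH 7.6, 10 mM MgCl2). Rate came from the fluorescence difference over 30 min, ex 525/em 598 nm.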
12-LOX inh – Primary qHTS assay for inhibitors of human arachidonate 12S-lipoxygenase (ALOX12): Round 2; Polyunsaturated fatty acid lipoxygenase ALOX12 (Homo sapiens), P18054; purified 12hLO, xylenol orange hydroperoxide absorbance; Potency, µM (titrated, usually from 108 µM), actives largely listed as inhibitors; 580,000 compounds, 1.1% hits
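Hydroperoxide product was detected by ferrous iron/xylenol orange as the 573 to 405 nm absorbance ratio. Arachidonic acid at 40 uM (final) was turned over for 30 min at room temperature by 150 nM human 12hLO, pH 7.0 Hepes buffer, after 15 min compound preincubation.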
VDR inh – Inhibitors of the vitamin D receptor (VDR): qHTS. Potency, µM, actives largely listed as inhibitors. VDR-SRC2-3 peptide fluorescence polarization, 2 h. AID 504847, 2011. 400,000 compounds, 0.93% hits. Vitamin D3 receptor (Homo sapiens), P11473
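Fluorescence polarization assay measuring small-molecule disruption of VDR binding to the coregulator peptide SRC2-3. Compounds were pin-transferred (23 nl) into the reagent mix and incubated 2 h at room temperature before reading.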
G9a block – qHTS Assay for Inhibitors of Histone Lysine Methyltransferase G9a; Histone-lysine N-methyltransferase EHMT2 (Homo sapiens), Q96KQ7; G9a H3K9 monomethylation, AlphaScreen, 2 h; Potency, µM (doses to about 102 µM), hits mostly inhibitors; 350,000 compounds, 8.8% hits; further: nearly all actives have a fitted effect of over 75% in size
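G9a (20 nM) preincubated 15 min RT with compounds, then 500 nM biotinylated H3K9 peptide and 20 uM SAM added; 2 h RT reaction. Monomethyl-H3K9 product detected by AlphaScreen with anti-H3K9me1 antibody, streptavidin donor and anti-rabbit IgG acceptor beads.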
GRP78 ERSR act – qHTS for Inducers of the Endoplasmic Reticulum Stress Response (ERSR) in Human Glioma: qHTS | U87-MG GRP78 promoter luciferase reporter, 16 h | Potency, µM, hits mostly activators | 420,000 compounds, 0.02% hits; further: series mostly up to about 76 µM; nearly all actives have a fitted effect of over 35% in size
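ERSR induction read as luciferase luminescence (Bright-Glo, 10 min at room temperature) in stably transfected human U87-MG glioma cells exposed to compounds for 16 h, using GRP78 as sensor.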
Hits are given with their value; . = inactive; ? = inconclusive; / = not tested or not shown; ! = not confirmed by another sample; [ ] = remark or other dose. This is one part of a sample in which hits are shown more often than they occur. The call rests on the fitted dose curve; in most records, active means well fitted curve in the direction sought with a large enough effect; inconclusive means small, poorly fitted or top-dose-only effect, or another doubt; inactive means no such curve, though single readings can be large; an effect the other way counts as inactive or inconclusive.

SMILES | Sfp inh | 12-LOX inh | VDR inh | G9a block | GRP78 ERSR act
CCOc1cc(CNn2cn[nH]c2=S)cc(Cl)c1OCc1ccccc1F | . | ? | . | 7.94µM | .
Cc1cccc(C(=O)Nc2sc3c(c2C(=O)O)CCCC3)c1 | . | . | . | ? | .
CC(c1ccc(S(C)(=O)=O)cc1)N(C)S(=O)(=O)c1cc(Cl)cc(Cl)c1 (configuration not stated) | / | . | / | / | /
CCOC(=O)c1cc2c(N)c(C(=O)c3cc(C#N)c(SC)nc3C)sc2nc1C | 40µM | . | . | 45µM | .
O=C(N/N=C/C=C/c1ccco1)c1cccc([N+](=O)[O-])c1 | . | . | . | ? | .
O=C(/C=C/c1cccc(Cl)c1)Nc1ncccn1 | . | . | . | . | .
Cc1ccc(OCC(=O)OC2=C(C(=O)c3ccccc3)N(C)S(=O)(=O)c3ccccc32)cc1 | / | ? | . | 20µM | .
O=C(NCc1ccc(F)cc1)c1cc2ccccc2o1 | . | . | . | 79µM | .
COc1c(Cl)cc(C(=O)NN)cc1Cl | 50µM | . | . | / | .
Cc1ccc(NC(=O)c2sc3nc(N4CCOCC4)c4c(c3c2N)CCCC4)cc1 | / | . | / | / | .
Cc1ccc(C(=O)N2CCN(c3ccc([N+](=O)[O-])cc3-n3cccc3)CC2)cc1 | . | . | ? | 28.2µM | .
COc1ccccc1CNC(=O)c1cc(-c2ccccc2C)nn1CC1CC(c2cccnc2)=NO1 (configuration not stated) | / | . | . | .[0.501 µM] | .
N#Cc1cccnc1NCCCNc1ncccc1C#N | / | . | / | / | /
COc1ccc(CCCc2n[nH]c(=S)n2C)cc1C | . | ? | . | 11µM | .
COc1ccc(-n2c(Cc3cccn3C)nnc2SCC(=O)Nc2nc(C)cs2)cc1 | . | . | . | . | .
COc1ccc(C(=O)O)cc1NC(=S)NC(=O)C(c1ccccc1)c1ccccc1 | . | 35µM | . | . | .
CN1CCN(Cc2cc(COCc3ccccc3)c3cccnc3c2O)CC1 | . | . | ? | ? | .
CC(/C=N/n1c(-c2n[nH]c3c2CCC3)n[nH]c1=S)=C\c1ccco1 | 45µM | . | . | / | .
CCC(=O)Nc1cccc(C(=O)/C=C/c2ccc(F)cc2)c1 | . | . | ? | ? | .
Cc1cc2cc(CN(Cc3ccco3)S(=O)(=O)c3c(C)ccc4nsnc34)c(=O)[nH]c2cc1C | 50µM | . | . | . | .
O=C1C(N2CCN(S(=O)(=O)c3cc(F)cc(F)c3)CC2)CCN1Cc1ccccn1 (configuration not stated) | / | . | / | / | /
O=C(c1csc(Nc2ccccc2Cl)n1)N1CCCC1 | 79µM | . | . | ? | .
OC(COc1ccccc1)CN1CCC(Cc2ccccc2)CC1 (configuration not stated) | . | 7.94µM | . | . | .
CCOc1ccc(-c2noc(-c3cc(-c4ccco4)n[nH]3)n2)cc1 | / | . | / | / | /
COc1ccc(/C=C/C(=O)N2CCN(c3ccccc3)CC2)cc1S(=O)(=O)N1CCOCC1 | . | . | . | . | .
SMILES | Sfp inh | 12-LOX inh | VDR inh | G9a block | GRP78 ERSR act
CC/C=C(/C)C(=O)NCCCN1CCCC1 | / | . | / | / | /
CN(C)C(=S)N=Nc1[nH]c2ccccc2c1O | . | . | . | 7.9µM | .
COc1cc(OC)c(OC)cc1/C=C(/C#N)c1nc2ccccc2[nH]1 | / | . | / | / | /
CCC(C)C(=O)N1CCCCC1CC (configuration not stated) | / | . | / | / | /
Cc1ccc2cc(C#N)c(N3CCCC3)nc2c1C | 20µM | . | . | ? | .
COc1ccc(NC(=O)CSc2nnc(C3CC3)n2N)cc1 | . | . | . | .[12.7 µM] | .
Cc1ccc2c(Cl)cc(Cl)c(OCC(=O)NC(=O)NC3CCCC3)c2n1 | / | . | / | / | /
